The target in test [1] is T1, Serine/threonine-protein kinase TBK1 (Homo sapiens) (UniProt Q9UHD2).
T1 sequence (whole entry): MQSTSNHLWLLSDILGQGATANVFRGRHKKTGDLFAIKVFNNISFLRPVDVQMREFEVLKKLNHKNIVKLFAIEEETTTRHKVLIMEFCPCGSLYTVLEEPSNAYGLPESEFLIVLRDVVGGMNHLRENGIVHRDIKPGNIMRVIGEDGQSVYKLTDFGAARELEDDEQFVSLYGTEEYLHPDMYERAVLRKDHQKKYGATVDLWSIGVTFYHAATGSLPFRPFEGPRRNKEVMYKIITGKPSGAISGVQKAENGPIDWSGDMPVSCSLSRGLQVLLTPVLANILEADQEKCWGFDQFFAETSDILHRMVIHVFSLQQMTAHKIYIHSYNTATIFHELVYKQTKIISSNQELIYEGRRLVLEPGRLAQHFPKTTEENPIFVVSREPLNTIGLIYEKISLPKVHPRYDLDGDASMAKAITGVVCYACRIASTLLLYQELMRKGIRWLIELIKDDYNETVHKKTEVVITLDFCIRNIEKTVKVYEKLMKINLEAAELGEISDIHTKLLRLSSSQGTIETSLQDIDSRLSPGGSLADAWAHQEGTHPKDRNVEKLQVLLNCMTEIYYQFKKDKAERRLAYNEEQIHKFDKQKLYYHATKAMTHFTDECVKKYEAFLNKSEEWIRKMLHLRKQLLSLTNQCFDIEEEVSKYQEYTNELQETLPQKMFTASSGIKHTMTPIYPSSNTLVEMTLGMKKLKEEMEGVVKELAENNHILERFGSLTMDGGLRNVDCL
The following applies: at 10 µM.

For test [2], the target named is T2, TGF-beta receptor type-1 (Homo sapiens) (UniProt P36897).
T2 sequence (whole entry): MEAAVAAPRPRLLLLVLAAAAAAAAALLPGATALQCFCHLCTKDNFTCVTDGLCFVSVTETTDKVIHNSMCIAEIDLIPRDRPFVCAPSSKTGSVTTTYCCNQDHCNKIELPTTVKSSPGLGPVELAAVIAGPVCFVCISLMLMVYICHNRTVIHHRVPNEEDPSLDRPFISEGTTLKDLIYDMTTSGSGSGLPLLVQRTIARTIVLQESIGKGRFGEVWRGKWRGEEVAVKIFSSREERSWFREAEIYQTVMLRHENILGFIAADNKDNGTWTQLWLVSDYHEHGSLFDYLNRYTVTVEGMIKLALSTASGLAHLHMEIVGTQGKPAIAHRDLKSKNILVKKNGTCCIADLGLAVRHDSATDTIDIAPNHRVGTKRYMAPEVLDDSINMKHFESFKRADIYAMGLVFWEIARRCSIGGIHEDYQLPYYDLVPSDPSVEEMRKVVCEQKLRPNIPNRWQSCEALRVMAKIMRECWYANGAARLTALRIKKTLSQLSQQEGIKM
The following applies: at 1 µM.

Test [3] addresses T2, TGF-beta receptor type-1 (Homo sapiens). The following applies: at 10 µM.
For test [4], the target named is Insulin-like growth factor 1 receptor (Homo sapiens) (UniProt P08069). The following applies: at 1 µM.
Chain of Insulin-like growth factor 1 receptor (Homo sapiens) (P08069 31-736 limits assumed): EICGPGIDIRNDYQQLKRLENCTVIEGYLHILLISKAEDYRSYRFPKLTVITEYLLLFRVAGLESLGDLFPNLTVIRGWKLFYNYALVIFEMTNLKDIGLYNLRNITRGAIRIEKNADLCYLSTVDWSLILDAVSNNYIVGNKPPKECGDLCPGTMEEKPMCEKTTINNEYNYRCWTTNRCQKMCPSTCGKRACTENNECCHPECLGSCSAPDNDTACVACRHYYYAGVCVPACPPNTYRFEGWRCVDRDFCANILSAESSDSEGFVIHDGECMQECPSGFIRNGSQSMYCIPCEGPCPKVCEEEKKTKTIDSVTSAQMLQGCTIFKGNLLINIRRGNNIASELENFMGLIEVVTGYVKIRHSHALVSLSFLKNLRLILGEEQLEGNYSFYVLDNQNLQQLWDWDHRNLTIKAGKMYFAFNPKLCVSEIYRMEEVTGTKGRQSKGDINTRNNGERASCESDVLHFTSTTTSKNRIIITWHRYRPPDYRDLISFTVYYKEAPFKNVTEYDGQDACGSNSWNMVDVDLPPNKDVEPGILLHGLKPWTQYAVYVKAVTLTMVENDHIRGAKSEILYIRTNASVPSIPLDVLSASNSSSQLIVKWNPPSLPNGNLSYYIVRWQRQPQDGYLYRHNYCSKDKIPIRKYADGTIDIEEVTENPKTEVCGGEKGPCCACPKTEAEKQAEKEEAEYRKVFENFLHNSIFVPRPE
Chain of Insulin-like growth factor 1 receptor (Homo sapiens) (P08069 741-1367 limits assumed): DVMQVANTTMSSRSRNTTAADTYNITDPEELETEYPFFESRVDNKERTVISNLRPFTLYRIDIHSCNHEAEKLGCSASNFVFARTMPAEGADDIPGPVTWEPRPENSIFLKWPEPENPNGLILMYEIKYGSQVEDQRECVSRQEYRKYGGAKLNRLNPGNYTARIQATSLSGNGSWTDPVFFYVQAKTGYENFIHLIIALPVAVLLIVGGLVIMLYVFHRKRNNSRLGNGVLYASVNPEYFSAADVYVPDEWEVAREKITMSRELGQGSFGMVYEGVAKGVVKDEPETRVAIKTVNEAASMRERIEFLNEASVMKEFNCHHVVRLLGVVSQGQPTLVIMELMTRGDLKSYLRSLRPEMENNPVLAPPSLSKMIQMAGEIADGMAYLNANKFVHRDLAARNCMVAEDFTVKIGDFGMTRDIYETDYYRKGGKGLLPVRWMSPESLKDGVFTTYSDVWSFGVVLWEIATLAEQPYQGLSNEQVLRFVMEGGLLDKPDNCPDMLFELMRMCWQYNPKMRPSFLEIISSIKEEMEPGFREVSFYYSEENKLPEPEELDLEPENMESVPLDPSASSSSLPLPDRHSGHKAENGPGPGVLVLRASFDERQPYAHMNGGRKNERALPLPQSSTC
Test [5] has the same target. The settings on record: at 10 µM.
For test [6], the target named is T3, Inhibitor of nuclear factor kappa-B kinase subunit alpha (Homo sapiens) (UniProt O15111).
T3 sequence (whole entry): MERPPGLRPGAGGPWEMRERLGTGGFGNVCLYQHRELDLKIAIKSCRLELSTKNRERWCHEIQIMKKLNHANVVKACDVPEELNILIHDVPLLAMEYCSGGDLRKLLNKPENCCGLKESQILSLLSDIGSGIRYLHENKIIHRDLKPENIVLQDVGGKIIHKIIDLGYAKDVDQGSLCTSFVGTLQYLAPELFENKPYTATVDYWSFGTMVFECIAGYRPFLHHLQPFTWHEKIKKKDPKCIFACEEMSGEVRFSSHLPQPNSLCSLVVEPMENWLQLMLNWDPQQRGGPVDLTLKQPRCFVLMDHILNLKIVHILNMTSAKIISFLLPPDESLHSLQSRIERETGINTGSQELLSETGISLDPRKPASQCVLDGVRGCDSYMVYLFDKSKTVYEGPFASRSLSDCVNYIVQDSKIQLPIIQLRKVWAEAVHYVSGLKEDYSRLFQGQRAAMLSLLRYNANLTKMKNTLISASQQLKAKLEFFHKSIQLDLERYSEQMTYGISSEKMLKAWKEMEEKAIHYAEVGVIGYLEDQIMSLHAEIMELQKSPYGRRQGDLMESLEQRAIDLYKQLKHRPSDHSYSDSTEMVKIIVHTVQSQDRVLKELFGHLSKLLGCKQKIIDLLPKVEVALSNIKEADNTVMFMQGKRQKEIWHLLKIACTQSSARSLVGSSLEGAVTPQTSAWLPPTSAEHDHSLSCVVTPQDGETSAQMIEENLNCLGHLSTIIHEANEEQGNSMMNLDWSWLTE
The following applies: at 1 µM.

Test [7] addresses T3, Inhibitor of nuclear factor kappa-B kinase subunit alpha (Homo sapiens). The settings on record: at 10 µM.
Test [8] concerns the target T4, Inhibitor of nuclear factor kappa-B kinase subunit beta (Homo sapiens) (UniProt O14920).
T4 sequence (whole entry): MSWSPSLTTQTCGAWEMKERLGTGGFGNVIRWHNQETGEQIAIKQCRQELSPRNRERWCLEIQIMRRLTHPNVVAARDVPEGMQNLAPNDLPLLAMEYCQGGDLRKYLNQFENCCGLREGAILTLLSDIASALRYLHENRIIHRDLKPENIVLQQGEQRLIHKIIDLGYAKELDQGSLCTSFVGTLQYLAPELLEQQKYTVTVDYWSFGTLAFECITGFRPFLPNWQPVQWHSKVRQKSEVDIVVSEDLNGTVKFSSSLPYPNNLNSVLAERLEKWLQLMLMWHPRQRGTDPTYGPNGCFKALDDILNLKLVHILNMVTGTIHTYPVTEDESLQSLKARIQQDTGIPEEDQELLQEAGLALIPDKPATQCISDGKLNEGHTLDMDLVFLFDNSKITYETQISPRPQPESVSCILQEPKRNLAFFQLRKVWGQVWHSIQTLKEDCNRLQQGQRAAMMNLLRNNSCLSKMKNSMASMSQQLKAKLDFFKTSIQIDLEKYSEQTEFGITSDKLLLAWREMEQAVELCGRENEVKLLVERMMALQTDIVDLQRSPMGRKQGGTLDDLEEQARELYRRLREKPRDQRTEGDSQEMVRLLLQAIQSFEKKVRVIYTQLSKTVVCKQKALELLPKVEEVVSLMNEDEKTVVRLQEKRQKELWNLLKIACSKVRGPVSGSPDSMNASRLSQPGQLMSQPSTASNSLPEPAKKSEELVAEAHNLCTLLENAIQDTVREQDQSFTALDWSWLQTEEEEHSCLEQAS
The following applies: at 1 µM.

Test [9] concerns the target T4, Inhibitor of nuclear factor kappa-B kinase subunit beta (Homo sapiens). The following applies: at 10 µM.
For test [10], the target named is Insulin receptor (Homo sapiens) (UniProt P06213). The following applies: at 1 µM.
Chain of Insulin receptor (Homo sapiens) (P06213 28-758 limits assumed): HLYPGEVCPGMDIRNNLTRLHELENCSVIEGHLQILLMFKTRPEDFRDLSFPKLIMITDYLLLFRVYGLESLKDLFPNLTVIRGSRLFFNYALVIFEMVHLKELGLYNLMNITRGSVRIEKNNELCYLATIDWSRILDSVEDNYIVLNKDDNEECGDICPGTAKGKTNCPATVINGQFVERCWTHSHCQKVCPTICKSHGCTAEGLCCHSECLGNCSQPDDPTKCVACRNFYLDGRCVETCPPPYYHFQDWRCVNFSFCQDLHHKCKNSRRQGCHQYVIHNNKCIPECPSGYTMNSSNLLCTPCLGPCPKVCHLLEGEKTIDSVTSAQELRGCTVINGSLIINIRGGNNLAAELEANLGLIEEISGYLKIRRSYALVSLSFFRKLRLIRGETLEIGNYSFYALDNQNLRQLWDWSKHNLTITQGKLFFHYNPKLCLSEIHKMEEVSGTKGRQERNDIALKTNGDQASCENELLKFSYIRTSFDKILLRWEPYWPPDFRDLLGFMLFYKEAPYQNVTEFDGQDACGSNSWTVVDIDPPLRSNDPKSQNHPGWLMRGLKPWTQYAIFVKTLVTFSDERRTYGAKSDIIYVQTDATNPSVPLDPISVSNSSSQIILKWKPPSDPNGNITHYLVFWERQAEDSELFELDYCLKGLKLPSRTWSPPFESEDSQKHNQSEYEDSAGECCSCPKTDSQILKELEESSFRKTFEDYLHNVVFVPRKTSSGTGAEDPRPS
Chain of Insulin receptor (Homo sapiens) (P06213 763-1382 limits assumed): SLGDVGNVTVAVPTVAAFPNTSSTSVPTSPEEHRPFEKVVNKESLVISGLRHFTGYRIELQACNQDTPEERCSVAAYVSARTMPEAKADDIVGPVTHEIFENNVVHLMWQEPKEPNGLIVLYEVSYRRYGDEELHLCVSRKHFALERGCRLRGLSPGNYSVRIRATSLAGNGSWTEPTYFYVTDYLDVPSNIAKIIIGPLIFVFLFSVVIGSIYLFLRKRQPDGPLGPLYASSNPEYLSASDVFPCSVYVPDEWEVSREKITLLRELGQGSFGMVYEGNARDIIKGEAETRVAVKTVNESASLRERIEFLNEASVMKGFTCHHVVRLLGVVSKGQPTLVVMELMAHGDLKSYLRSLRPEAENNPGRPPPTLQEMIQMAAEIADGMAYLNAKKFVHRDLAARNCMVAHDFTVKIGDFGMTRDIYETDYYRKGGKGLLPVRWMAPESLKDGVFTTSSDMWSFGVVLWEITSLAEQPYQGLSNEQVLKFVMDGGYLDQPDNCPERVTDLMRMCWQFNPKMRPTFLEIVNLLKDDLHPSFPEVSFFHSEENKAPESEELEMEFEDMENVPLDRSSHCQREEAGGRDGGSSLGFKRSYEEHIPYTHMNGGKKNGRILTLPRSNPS

What is called residual activity is the signal under treatment as a percentage of the control signal.

With `O=C1NC(=O)/C(=C\c2ccc3nccnc3c2)S1`, the residual activity is 27% in test [1]; 92% in [2]; 75% in test [3]; 105% in test [4]; 89% in test [5]; 100% in [6]. Moreover, the residual activity in [7] worked out at 54%; in [8] it was 102%; in test [9], 69%; in test [10] it was 107%.

These data come from ChEMBL document CHEMBL2218924, “A broad activity screen in support of a chemogenomic map for kinase signalling research and drug discovery” (Biochem J, 2013).
